Compound activity from PubChem.
NPC1 prom act – qHTS Assay for NPC1 Promoter Activators | Huh7 NPC1 promoter luciferase reporter, 24 h | Potency, µM (doses to about 9.22 µM), inactives show top-dose activation, hits mostly activators | 320,000 tested, 2.4% active | AID 485313, 2010; also: % of control where 0% means no effect; nearly all actives have a fitted effect of over 60% in size
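NPC1 promoter–luciferase Huh7 cells; 24 h compound; luminescence.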
FLuc modulator – qHTS profiling assay for firefly luciferase inhibitor/activator using purifed enzyme and Km concentrations of substrates (counterscreen for miR-21 project) | Luciferin 4-monooxygenase (Photinus pyralis), P08659 | purified FLuc, Km substrates, luminescence inhibition | Potency, µM (series often up to 57.5 µM), for inactives: at the top dose activity change, negative = inhibition, most hits filed as inhibitors | 360,000 tested, 6.9% active;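 also: plate controls were vehicle for no effect and reference inhibitor for full effect; nearly all actives have a fitted effect of over 55% in size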
Target sequence (P08659 whole entry, looked up): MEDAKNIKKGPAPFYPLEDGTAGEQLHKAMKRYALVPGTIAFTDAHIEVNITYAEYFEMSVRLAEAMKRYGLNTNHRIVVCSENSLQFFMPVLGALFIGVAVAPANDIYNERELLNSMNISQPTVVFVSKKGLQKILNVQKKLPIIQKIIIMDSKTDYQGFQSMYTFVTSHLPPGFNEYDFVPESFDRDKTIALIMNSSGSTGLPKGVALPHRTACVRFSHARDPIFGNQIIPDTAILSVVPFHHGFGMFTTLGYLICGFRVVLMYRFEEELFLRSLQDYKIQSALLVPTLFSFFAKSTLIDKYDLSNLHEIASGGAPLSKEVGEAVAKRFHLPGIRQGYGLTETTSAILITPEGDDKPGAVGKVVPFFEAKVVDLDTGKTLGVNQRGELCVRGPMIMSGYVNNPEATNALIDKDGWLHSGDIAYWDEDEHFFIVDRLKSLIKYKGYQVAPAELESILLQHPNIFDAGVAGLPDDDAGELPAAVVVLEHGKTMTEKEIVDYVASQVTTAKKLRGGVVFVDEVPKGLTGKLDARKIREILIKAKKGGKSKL
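Purified P. pyralis luciferase, 10 nM final, with Km-level 10 uM D-luciferin and 10 uM ATP in 50 mM Tris acetate pH 7.5, 10 mM Mg acetate, 0.01% Tween-20, 0.05% BSA; 6-point qHTS titration about 60 µM downward; luminescence read.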
p53 reactivator – qHTS assay for re-activators of p53 using a Luc reporter. 320,000 tested, 0.063% active. Potency, µM (titrated, usually from 92.2 µM), inactives show top-dose activity change, positive = activation, actives largely listed as activators. H1299 p53-A138V BP100-luciferase reporter, luminescence, 24 h; also: % of control where 0% means no effect; nearly all actives have a fitted effect of over 45% in size
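p53-null H1299 cells stably carrying temperature-sensitive p53-A138V and a BP100-luciferase reporter were pinned with compounds (4-point, 1:5 series) and held 24 hrs at 37 deg C. Luminescence was read 10 min after detection reagent.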
SMN2 splice up – qHTS Assay for Enhancers of SMN2 Splice Variant Expression. HEK293 SMN2-luciferase splicing reporter, luminescence, 30-36 h. Potency, µM (top dose mostly 46.1 µM), for the others: at the highest dose activity change, positive = activation, usual class: activators. 210,000 tested, 2.8% active. AID 1458, 2008; also: % of control where 0% means no effect; nearly all actives have a fitted effect of over 55% in size
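qHTS luciferase splicing reporter: luminescence rises when SMN2 exon 7 is included in transfected HEK293 cells. Compound exposure lasted 30-36 h at 37C, with 4.5 mM final sodium butyrate as control, followed by a ONE-Glo read.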
Rab9 promoter act – qHTS Assay for Rab9 Promoter Activators; Huh7 Rab9 promoter-luciferase reporter, luminescence, 24 h; Potency, µM (titrated, usually from 9.22 µM), for inactives: at the top dose activation, negative = inhibition, most hits filed as activators; 320,000 tested, 2.8% active; AID 485297, 2010; also: % of control where 0% means no effect; nearly all actives have a fitted effect of over 60% in size
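Using Huh7 cells stably transfected with Rab9 promoter–luciferase, compounds were incubated 24 h at 37 °C, 5% CO2; luciferase luminescence was read 10 min after reagent addition.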
ELG1 genotoxic – qHTS screen for small molecules that induce genotoxicity in human embryonic kidney (HEK293T) cells expressing luciferase-tagged ELG1. HEK293T ELG1-luciferase reporter, luminescence, 16 h. Potency, µM (titrated, usually from 46 µM), for the others: top-dose activity change, positive = activation, hits mostly activators. 330,000 tested, 1.3% active; also: % of control where 0% means no effect; nearly all actives have a fitted effect of over 60% in size
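DMSO vehicle served as control against compound-treated ELG1-luciferase HEK293T cells; exposure lasted 16 hr at 37 °C and 5% CO2, followed by ONE-Glo luminescence detection after 30 min.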
An asterisk follows results filed as active; u = inconclusive; x = not tested or not shown; [ ] = remark or other dose. Rows were chosen to be rich in hits. Some 7.4% of all compounds tested hit in one or more screens of this group. Calls follow the shape of the dose curve; as a rule, active = well fitted curve in the direction sought with a large enough effect; inconclusive = small, poorly fitted or top-dose-only effect, or another doubt; inactive = no such curve, though single readings can be large; an effect the other way counts as inactive or inconclusive. Potency is read from the fitted curve at half-maximal effect.

SMILES	NPC1 prom act	FLuc modulator	p53 reactivator	SMN2 splice up	Rab9 promoter act	ELG1 genotoxic
C/C(=N\NC(=O)c1nnn(-c2nonc2N)c1C(C)C)c1cc(C)sc1C	-1.0%	16.9µM*	14.3%	x	-5.4%	-2.2%
COc1ccc(NC(=O)c2ccc(Cc3ccc(C)cc3)o2)cc1	8.0%	15.1µM*	27.3%	-16.9%	7.8%	0.0%
CCc1ccc(C2CC(c3ccco3)=NN2S(C)(=O)=O)cc1 (centres undefined)	0.447µM*	1.35µM*	u	0.501µM*	0.316µM*	u
CN1C(=O)C(Cc2c[nH]c3ccccc23)NC1=S (centres undefined)	x	x	x	12.6µM*	x	x
O=C(Cn1c(=O)n(Cc2ccccc2)c(=O)c2sc3ccccc3c21)Nc1ccc(F)cc1	x	-3.5%	x	0.3%	x	x
Cn1cccc1CNC(=O)Nc1ccc(Cl)cc1	u	13.5µM*	u	u	3.55µM*	u
CC(C)OCCCn1c(SCc2cccc(Br)c2)nc2c(sc3ccccc32)c1=O	x	-2.6%	x	x	x	x
CCCCOc1ccc(-c2ncc([N+](=O)[O-])cn2)cc1	3.98µM*	u	16.4%	x	3.16µM*	u
CCCCOC(=O)Nc1ccc2c(C)cc(=O)oc2c1	1.78µM*	6.01µM*	x	11.2µM*	1.41µM*	18.4µM*
COc1cccc(Nc2ncnc3ccccc23)c1	u	10.7µM*	u	14.1µM*	u	4.61µM*
Cc1ccc(-c2cc(-c3n[nH]c(=S)n3C)c3ccccc3n2)cc1	-1.5%	10.7µM*	-0.7%	18.8%	-7.6%	4.1%
O=C(O)c1ccccc1C(=O)Nc1ccc(Oc2cccc3ccccc23)cc1	-3.3%	23.9µM*	-10.6%	-7.8%	-1.9%	-10.5%
COC(=O)c1cc(-c2ccccc2)nc2nc(SC)[nH]c(=O)c12	0.0%	u	-1.2%	x	-3.9%	-1.7%
Cc1ccc(NC(=O)NCc2cccn2C)cc1C	3.98µM*	u	9.6%	x	u	u
Cc1c(NC(=O)c2cc3ccccc3o2)cccc1-c1nc2ccccc2o1	x	u	x	-9.5%	x	x
COc1ccc2cc(-c3nc(-c4ccc(N(C)C)cc4)no3)c(=O)oc2c1	x	4.3%	x	x	x	x
CCNc1nc(-c2ccc(Cl)cc2)cs1	3.55µM*	3.38µM*	u	27.3%	2.24µM*	u
O=C(/C=C/c1ccccc1)NC(=S)Nc1ncccn1	0.9%	16.9µM*	7.3%	x	-0.2%	4.4%
Cc1ccc(C(=O)NCC(=O)OCC(=O)c2cc(C)n(Cc3ccco3)c2C)cc1	-1.3%	23.9µM*	13.6%	x	-2.6%	6.0%
Cc1cc(C)c2oc(-c3ccc(Cl)c(NC(=O)c4cccs4)c3)nc2c1	x	4.26µM*	x	7.8%	x	x
CN(C)c1ccc(/C=C2/SC(=O)N(CCN=C3NS(=O)(=O)c4ccccc43)C2=O)cc1	u	-12.9%	u	x	u	12.5%
O=[N+]([O-])c1cccc(-c2noc(-c3ccco3)n2)c1	3.55µM*	9.53µM*	2.8%	x	2.51µM*	u
Cc1cc(NC(=O)CSc2nc3ccsc3c(=O)n2Cc2ccccn2)n[nH]1	u	-3.0%	11.3%	u	u	16.2%
Cn1/c(=N/N=C/c2ccccn2)sc2ccccc21	2.24µM*	3.79µM*	-0.5%	15.8µM*	1.12µM*	u
CO[C@H]1[C@@H](OC(N)=O)[C@H](O)[C@@H](Oc2ccc3c(O)c(NC(=O)c4ccc(O)c(CC=C(C)C)c4)c(=O)oc3c2C)OC1(C)C	x	x	x	-4.4%[20.6 µM]	x	x
SMILES	NPC1 prom act	FLuc modulator	p53 reactivator	SMN2 splice up	Rab9 promoter act	ELG1 genotoxic
CC(=O)N1CCc2c(sc(NC(=O)c3ccc([N+](=O)[O-])o3)c2C#N)C1	u	u	2.9%	11.2µM*	3.98µM*	u
CCCOc1ccccc1/C=C1\SC(N2CCCCC2)=NC1=O	u	12µM*	19.7%	x	22.6%	-10.5%
Cc1cc(C(=O)COC(=O)c2cccc(NS(C)(=O)=O)c2)c(C)n1CC1CCCO1 (centres undefined)	x	x	14.7%	x	x	u
Cc1ccc2nc3c(cc2c1)c(NS(=O)(=O)c1ccccc1)nn3CC(C)C	-0.2%	-6.9%	5.9%	-6.2%	-12.7%	-0.3%
Cc1cc(S(=O)(=O)Nc2ccc(C(=O)O)cc2)c(C)c(S(=O)(=O)c2ccc(Cl)cc2)c1	x	u	x	-0.3%	x	x
O=C(O)CCCc1nc(-c2ccc(Cl)cc2)no1	0.0%	u	4.1%	2.8%	21.2%	1.1%
O=C(Cn1nc(-c2ccccc2)c2cnc3ccc(F)cc3c21)NC1CCCC1	x	0.6%	x	x	x	x
CCOc1ccc(NC(=O)Cn2cc(C(=O)c3ccc(F)cc3)c(=O)c3cc4c(cc32)OCCO4)cc1	x	2.1%	x	-1.4%	x	x
COc1ccc(NC(=O)Cn2c(=O)n(-c3ccc(C)cc3)c(=O)c3c2c2cc(C)ccc2n3C)cc1	x	-4.1%	x	x	x	x
COc1ccccc1-c1nn(CCC(=O)Nc2cccc(C(C)=O)c2)c2nc(C)cc(C)c12	x	-3.9%	x	-11.9%	x	x
CC(=O)c1cccc(NC(=O)CSc2ncc3c(n2)-c2cc(Cl)ccc2N(Cc2ccccc2)S3(=O)=O)c1	x	1.2%	x	x	x	x
O=C(Nc1ccc(-c2csc(-c3ccccc3)n2)cc1)c1ccccc1Cl	-3.6%	u	-2.6%	-1.0%	1.2%	-1.9%
O=C(Nc1ccc(F)cc1)C1CCCCC1	2.8%	-3.6%	25.4%	-12.2%	18.1%	1.5%
Cc1ccc(/C=C2\SC(=O)N(CCNC(=O)C3CSC4(C)CCC(=O)N34)C2=O)cc1 (centres undefined)	6.8%	19µM*	14.4%	x	7.7%	-1.3%
CCNC(=S)NNC(=O)c1cc(C2CC2)nc2ccccc12	-0.7%	12µM*	-6.2%	-1.0%	1.9%	-1.5%
CCc1cccc(NC(=O)c2cc3c(=O)oc4ccc(C)cc4c3s2)c1	x	-2.8%	x	2.5%	x	x
Clc1ccc(CONc2ncnc3nonc23)c(Cl)c1	u	u	18.1%	u	3.55µM*	2.6%
CCOc1ccc(C(=O)COC(=O)c2cccc(-n3cnnn3)c2)cc1	u	2.69µM*	1.3%	x	u	22.6%
CCOC(=O)CSc1nc2ccc(NC(=O)c3ccc(C)cc3)cc2s1	x	5.36µM*	x	x	x	x
Brc1ccc(OCc2nc3ccccc3[nH]2)cc1	3.16µM*	2.39µM*	u	x	2.51µM*	u
Cc1ccc2nc(N3CCN(C)CC3)c(C=O)c(=O)n2c1	-1.3%	3.4%	-2.9%	x	4.4%	1.7%
